The record followed here is PubChem BioAssay (NCI).

SMILES strings stand for the structures. The panel holds about 83,000 compounds, 20% with a hit somewhere; the sample as a whole holds those more often.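 Interpretation: 100, growth as untreated; towards 0, rising growth inhibition; 0, no net growth; 0 to -100, cell death. Compounds scoring below 10 were considered active.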 Values without a mark were called inactive. Activity calls are given as the source filed them.

Some test systems named below: T-47D breast; BT-549 breast; MDA-MB-435 melanoma; SW-620 colon; MCF7 breast; HCT-116 colon; HCC-2998 colon; KM12 colon; MDA-MB-468 breast.
What all share (experiment): NCI-60 one-dose screen, 48 h (100 = growth as untreated, 0 = no growth, -100 = all killed)
What all share (conditions): 10 µM

Turning to `COc1cc(/C=C/C(=O)c2ccc(C(F)(F)F)cc2)ccc1Oc1nc(Nc2ccc(F)cc2)nc(N(C)C)n1`, the growth with T-47D breast is 44.6%; with BT-549 breast it was 90.9%; in the assay with MDA-MB-435 melanoma it was 80.1%; with SW-620 colon it was 50.2%; in the assay with MCF7 breast it was 30.8%; in the assay with HCT-116 colon, 7.06% (active). In addition, the growth was 97.9% in the assay with HCC-2998 colon, 87.8% with KM12 colon and 66.4% with MDA-MB-468 breast.
As to `COc1cc2c(cc1OC)CN(CCCCOc1cc(O)c3c(=O)cc(-c4ccccc4)oc3c1)CC2`, the growth in the assay on T-47D breast was 1.69% (active); in the assay with BT-549 breast it was 63.6%; with MDA-MB-435 melanoma, 67.5%; with SW-620 colon, 62.8%; in the assay with MCF7 breast, 29.3%; in the assay with HCT-116 colon it was 0.234% (active). The growth with HCC-2998 colon is -7.68% (active); in the assay with KM12 colon, 80.1%; in the assay on MDA-MB-468 breast, -7.3% (active).
For the compound `O=C(Cn1cc(CSc2nnc3oc4ccccc4n23)nn1)Nc1cccc(Cl)c1`, the growth in the assay with T-47D breast was 45.2%; with BT-549 breast, 83.1%; in the assay with MDA-MB-435 melanoma, 74.4%; in the assay with SW-620 colon, 103%; in the assay with MCF7 breast, 49%; with HCT-116 colon, 71.8%. Further, the growth with HCC-2998 colon is 84.7%; in the assay with KM12 colon, 70.6%; in the assay on MDA-MB-468 breast, 37.7%.
For `CN1C/C(=C\c2ccc(O)cc2O)c2[o+]c3cc(O)ccc3cc2C1`, the growth with T-47D breast was 3.02% (active); in the assay with BT-549 breast it was 39.8%; in the assay with MDA-MB-435 melanoma, 20.4%; in the assay on SW-620 colon, 23.1%; with MCF7 breast it was 11%; in the assay on HCT-116 colon, 16.4%. Moreover, the growth with HCC-2998 colon is 25.2%; in the assay on KM12 colon, 25%; with MDA-MB-468 breast it was -16.3% (active).
As to `COc1cc2c3c(n(CCCNCCO)c(=O)c2cc1OC)-c1nc2c(cc1C3=O)OCO2`, the growth in the assay with T-47D breast was 1.91% (active); in the assay with BT-549 breast, 25.3%; in the assay on MDA-MB-435 melanoma, 45.2%; in the assay with SW-620 colon, 20.2%; with MCF7 breast, -11.4% (active); in the assay on HCT-116 colon, -49.8% (active). The growth in the assay with HCC-2998 colon was 11.6%; with KM12 colon, 40.4%; with MDA-MB-468 breast, -58.8% (active).
Consider `COc1ccc(-c2nc(S(=O)(=O)c3ccccc3)c(S(C)(=O)=O)o2)cc1`, for which the growth with T-47D breast was -64.5% (active); in the assay on BT-549 breast, 3.82% (active); in the assay on MDA-MB-435 melanoma, -60.2% (active); with SW-620 colon it was -25.3% (active); with MCF7 breast, -57.5% (active); in the assay on HCT-116 colon, 0.823% (active). The growth in the assay on HCC-2998 colon was -26.8% (active); with KM12 colon, 66%; with MDA-MB-468 breast it was -88.1% (active).
As to `COc1cc(OC(F)(F)F)ccc1C(=O)Nc1sc2c(c1C#N)CCC(=O)C2`, the growth is -4.87% (active) with T-47D breast; 14.1% in the assay with BT-549 breast; 97.9% in the assay on MDA-MB-435 melanoma; 31.6% in the assay with SW-620 colon; 73.2% in the assay on MCF7 breast; 40.7% in the assay on HCT-116 colon. Moreover, the growth in the assay with HCC-2998 colon was 111%; in the assay with KM12 colon it was 88.1%; in the assay on MDA-MB-468 breast it was 77.7%.
Take `COc1cc(Cn2c(C(F)(F)F)cc3c(Cl)ncnc32)ccn1`: the growth was 66.5% with T-47D breast; -15.9% (active) with BT-549 breast; -0.488% (active) with MDA-MB-435 melanoma; 4.9% (active) in the assay with SW-620 colon; 7.67% (active) with MCF7 breast; -23.4% (active) with HCT-116 colon. Moreover, the growth in the assay with HCC-2998 colon was -95.6% (active); with KM12 colon, 30.8%; in the assay with MDA-MB-468 breast it was -80.9% (active).
Turning to `C=C[C@@]12CN3CC[C@]1(O)[C@@](C(=O)OC)(CO2)c1[nH]c2ccccc2c1C3`, the growth in the assay on T-47D breast was 40.8%; in the assay with BT-549 breast, 38.4%; with MDA-MB-435 melanoma it was 32.7%; in the assay on SW-620 colon, 55%; in the assay on MCF7 breast, 42.6%; with HCT-116 colon it was 57.9%. Also, the growth is 89.4% in the assay with HCC-2998 colon, 78% in the assay with KM12 colon and -8.94% (active) with MDA-MB-468 breast.
With `O=C(Nc1ccncc1)c1ccc(-n2c(=O)[nH]c3ccccc3c2=O)cc1`, the growth with T-47D breast is 81.7%; in the assay on BT-549 breast, 92.6%; in the assay with MDA-MB-435 melanoma, 103%; in the assay with SW-620 colon it was 101%; with MCF7 breast, 92.3%; in the assay with HCT-116 colon, 99.1%. In addition, the growth in the assay with HCC-2998 colon was 107%; in the assay on KM12 colon it was 110%; in the assay on MDA-MB-468 breast it was 69.6%.
For `Nc1nc(Nc2ccccc2)nn1Cc1c(Cl)cccc1Cl`, the growth in the assay with T-47D breast is 15%; in the assay on BT-549 breast, 23.6%; with MDA-MB-435 melanoma, 48.4%; in the assay on SW-620 colon, 56.3%; in the assay with MCF7 breast it was 16%; in the assay on HCT-116 colon it was 22.4%. The values for the growth in the assay with HCC-2998 colon, in the assay with KM12 colon and in the assay on MDA-MB-468 breast were 15.2%, 13% and 5.3% (active), respectively.
For the compound `CSc1nc(-c2cccc(C)c2)c2cc(-c3ccccc3)n(C)c2n1`, the growth in the assay on T-47D breast was 1.02% (active); with BT-549 breast, -5.93% (active); with MDA-MB-435 melanoma, -39.3% (active); in the assay with SW-620 colon, 20.3%; with MCF7 breast, 5.57% (active); in the assay on HCT-116 colon it was 13.5%. For the same compound, the growth is 39.4% in the assay with HCC-2998 colon, 6.5% (active) in the assay on KM12 colon and -29.2% (active) in the assay with MDA-MB-468 breast.
As for `COc1cc(/C=C/C(=O)c2ccc(NC(=O)CSc3nnc(-c4c[nH]c5ccccc45)n3-c3ccccc3)cc2)cc(OC)c1OC`, the growth in the assay with T-47D breast was 69.6%; in the assay with BT-549 breast, 54.9%; with MDA-MB-435 melanoma, 34.1%; with SW-620 colon, 25.4%; in the assay on MCF7 breast, 10%; with HCT-116 colon, -30.2% (active). Also, the growth in the assay with HCC-2998 colon is 23.8%; in the assay with KM12 colon it was 48.8%; with MDA-MB-468 breast, 37%.
With `Cc1noc2c(Cc3ccccc3)nn(CC(=O)N/N=C/c3ccc(Cl)cc3)c(=O)c12`, the growth was 9.05% (active) in the assay with T-47D breast; 89.4% in the assay with BT-549 breast; 75.8% in the assay with MDA-MB-435 melanoma; 51.7% in the assay with SW-620 colon; 51.9% in the assay with MCF7 breast; 26.4% in the assay on HCT-116 colon. Besides, the results for the growth in the assay with HCC-2998 colon, in the assay on KM12 colon and with MDA-MB-468 breast were 79.7%, 72.6% and 81%, respectively.
Regarding `O=C(CSc1nnc(-c2c[nH]c3ccccc23)n1-c1ccccc1)c1ccc(Br)cc1`, the growth in the assay with T-47D breast was 22%; in the assay with BT-549 breast it was 65.2%; with MDA-MB-435 melanoma, 40.9%; in the assay on SW-620 colon, 79.8%; in the assay on MCF7 breast, 53.4%; in the assay with HCT-116 colon, 54.3%. In addition, the growth in the assay on HCC-2998 colon is 31.7%; in the assay with KM12 colon, 34.6%; with MDA-MB-468 breast, 22%.
